Here are results for 49 compounds from PubChem BioAssay AID624417 (National Center for Advancing Translational Sciences (NCATS), 2012).

In all, about 410,000 compounds went through this assay and about 6,400 (1.6%) were called active. Inconclusive results (about 20%) are left out. What follows is part of a selection rich in actives, with near analogues and random picks from the rest. A number with no mark means an inactive call. Calls follow the shape of the dose curve; as a rule, active = well fitted inhibition curve with a large enough effect; inconclusive = small, poorly fitted or top-dose-only effect; inactive = no such curve, though single readings can be large or run the other way.
% is scaled to controls: 0 for no effect and ±100 for the full control effect; potency is read from the fitted curve at half-maximal effect.

Sequence of Glucagon-like peptide 1 receptor (Homo sapiens) (P43220 whole entry, looked up): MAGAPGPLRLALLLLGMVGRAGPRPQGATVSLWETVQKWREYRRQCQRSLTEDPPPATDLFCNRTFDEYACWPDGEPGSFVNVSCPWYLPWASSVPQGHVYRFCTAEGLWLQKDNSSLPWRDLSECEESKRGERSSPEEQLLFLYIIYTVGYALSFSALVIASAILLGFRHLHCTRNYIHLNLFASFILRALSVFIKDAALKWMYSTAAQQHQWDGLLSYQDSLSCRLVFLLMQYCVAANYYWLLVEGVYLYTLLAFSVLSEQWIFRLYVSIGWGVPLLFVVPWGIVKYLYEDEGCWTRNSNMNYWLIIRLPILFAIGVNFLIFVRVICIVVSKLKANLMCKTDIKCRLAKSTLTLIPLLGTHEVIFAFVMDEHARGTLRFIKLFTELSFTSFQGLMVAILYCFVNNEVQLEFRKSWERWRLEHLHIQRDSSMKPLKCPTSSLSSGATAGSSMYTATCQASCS

For the experiment, the target named is Glucagon-like peptide 1 receptor (Homo sapiens) (UniProt P43220). As to the kind of experiment: qHTS of GLP-1 Receptor Inverse Agonists (Inhibition Mode). Also: nearly all actives have a fitted effect of over 55% in size. The following applies: HEK293 GLP-1R CRE-luciferase, luminescence, 24 h, GLP-1R form is constitutively active; series mostly up to 38.3 µM; activity change, negative = inhibition: at the top concentration. In outline:
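Readout was luciferase luminescence, measured 12 min after detection reagent at room temperature. Beforehand, GLP-1R reporter HEK293 cells had sat 12 h, then received compounds for 24 hr at 37 deg C.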
For `O=C1CCC(C(=O)OCC(=O)Nc2ccc(OC(F)F)cc2)=NN1`, the “activity change, negative = inhibition” value was 0.906%.
Same read-out and setting: the value for `NS(=O)(=O)c1ccc(CNC(=O)c2cccc(S(=O)(=O)N3CCc4ccccc43)c2)cc1` was -4.07%; that for `CN1OC[C@@H]2CN(C(=O)c3cccc4ccccc34)[C@H](c3ccc(N4CCCCC4)cc3)C[C@@H]21` was 3.98%.
The same measure, in the same setting: the same measure for `CC1(C(=O)NS(=O)(=O)c2cccc(F)c2)CCN1C(=O)c1cccc2ccccc12` (centres undefined): 25.7%.
Regarding `Cc1cccc(C)c1NC(=O)COC(=O)c1c(C)nn(-c2ccccc2)c1C`, the “activity change, negative = inhibition” value is -11%.
For the compound `CCCCN1C(=O)C(CC(=O)NCc2cccs2)CC(C(=O)N2CCCCCC2)=C1C` (centres undefined), the “activity change, negative = inhibition” value is 32.5%.
Same read-out and setting: the same measure for `CC(C)c1cc(Cn2c3ccccc3c(=O)n2C(C)Cn2cc(C3CC3)nn2)on1` (centres undefined): 7.54%.
As for `COc1ccc(NC(=O)CCCOc2ccc(C(C)=O)cc2)cc1S(=O)(=O)N1CCCCC1`, the “activity change, negative = inhibition” value is 5.87%.
For `COc1ccc(CCC(=O)NCCc2csc(-c3ccc(Cl)cc3)n2)cc1`, the Potency was 10 µM (active).
For the compound `COc1ccc(NC(=O)C2=NNC(=O)CC2)cc1S(=O)(=O)N1CCCCC1`, the “activity change, negative = inhibition” value is 33.5%.
The same measure, in the same setting: the same measure for `CC(C)c1cc(C(=O)N(C)C2CCCN(Cc3ccccc3F)C2)n(C)n1` (centres undefined): -8.11%; for `CC(C)C[C@H]1CNC(=O)C(=O)N1C[C@@H]1CCCN1C[C@H](Cc1ccccc1)N1C[C@H](CC(C)C)N(CC2CCCCCC2)C(=O)C1=O`: 24.7%.
On to `O=C(Nc1sc2c(c1C(=O)O)CCC2)c1ccccc1F`, for which the “activity change, negative = inhibition” value was -23.1%.
On the same count and under the same terms, the same measure for `C[C@@H]1CN([C@H](C)CO)C(=O)CCCn2nncc2CO[C@@H]1CN(C)C(=O)OCc1ccccc1`: 5.9%.
On the same count and under the same terms, the same measure for `CO[C@@H]1CN(C)C(=O)c2cc(NC(=O)Nc3cc(F)ccc3F)ccc2OC[C@H](C)N(C(=O)c2ccccn2)C[C@@H]1C`: 12.7%.
The same measure, in the same setting: the same measure for `CC1(C(=O)NS(=O)(=O)c2cccc(OC(F)F)c2)CCN1C(=O)C1CC1` (centres undefined): 26.9%; for `CCOC(=O)C1=CCC2C(=O)N(Cc3ccccc3)C(=O)C12` (centres undefined): 19.7%; for `NC(=O)CSc1nnc(-c2cccc(S(=O)(=O)N3CCOCC3)c2)o1`: -1.36%.
Turning to `COc1ccccc1C(CNC(=O)c1ccc(C)c(S(=O)(=O)N2CCCCC2)c1)N(C)C` (centres undefined), the “activity change, negative = inhibition” value was -12.3%.
`CCCS(=O)(=O)NC(=O)C1(C)CCCN(C(=O)c2cc(C)on2)C1` (centres undefined): the “activity change, negative = inhibition” value is 8.84%.
In the case of `COc1ccc(C(=O)NCC2CCCO2)cc1S(=O)(=O)NCc1ccc(Cl)cc1` (centres undefined), the “activity change, negative = inhibition” value is -4.08%.
Regarding `COc1cccc(CNc2nc(C(F)(F)F)nc3ccccc23)c1`, the Potency was 10 µM (active).
Take `O=C(c1ccco1)N1CCN(Cc2cccc(C(F)(F)F)c2)CC1`: the “activity change, negative = inhibition” value is -16.9%.
As to `CN(C)CCCN(C(=O)c1ccc(S(=O)(=O)N2CCCCCC2)cc1)c1nc2cc3c(cc2s1)OCCO3`, the Potency was 11.2 µM (active).
For the compound `Cn1c2ccccc2c2c(C(=O)N3CCN(c4ccc(F)cc4)CC3)cn(C3CCCC3)c(=O)c21`, the Potency was 10 µM (active).
On to `CC(C)n1cnc2c(Nc3cccc(Cl)c3)nc(N(CCO)CCCO)nc21`, for which the Potency is 10 µM (active).
For the compound `COc1ccc(C(=O)N(Cc2ccc(N(C)C)cc2)C2CCS(=O)(=O)C2)cc1` (centres undefined), the “activity change, negative = inhibition” value is 11.2%.
On to `NS(=O)(=O)c1ccc(CCNc2nc(C(F)(F)F)nc3ccccc23)cc1`, for which the “activity change, negative = inhibition” value was -12.4%.
As to `COc1ccccc1-c1sc2ccccc2c1-c1ccc(C(C)=O)cc1`, the Potency was 10 µM (active).
Turning to `OC[C@H]1O[C@@H](c2nc(-c3nc(-c4ccc(F)cc4)no3)cs2)[C@H](O)[C@@H](O)[C@H]1O`, the “activity change, negative = inhibition” value is 0.715%.
On the same count and under the same terms, the value for `Nc1nc2c(ncn2[C@@H]2O[C@H](CNCc3ccc(OCCCN4CCOCC4)cc3)[C@@H](O)[C@H]2O)c(=O)[nH]1` was 19.5%.
The same measure, in the same setting: the value for `CN1c2ccc([N+](=O)[O-])cc2C(C)(C)C12C=Cc1cc(C(=O)O)ccc1O2` (centres undefined) was 0.491%.
`CCCCNC(=O)C(=O)c1ccccc1NC(C)=O`: the “activity change, negative = inhibition” value was 16%.
Consider `Cc1nc(C(F)(F)F)ccc1C(=O)N1CCC1(C)C(=O)NS(=O)(=O)c1ccccc1Cl` (centres undefined), for which the “activity change, negative = inhibition” value was 15.1%.
Consider `CC(C)[C@H](NC(=O)c1ccccc1F)C(=O)Nc1cccc(S(=O)(=O)N2CCOCC2)c1`, for which the “activity change, negative = inhibition” value is -8.55%.
Still for that read-out and setting: the same measure for `Cc1cc(Br)cn2c(Cc3ccccc3C(F)(F)F)c(-c3ccc(Cl)cc3)nc12`: -21.1%; for `Cc1ccc(-c2noc(CSc3nnc(-c4ccc(Cl)cc4)n3C)n2)cc1`: 12.7%.
Same read-out and setting: the same measure for `CCOC(=O)c1cc2sccc2n1Cc1ccc(C#N)cc1`: 0%.
For `CCn1nc(C)cc1C(=O)N1CCCC(C(=O)c2cccc(OC)c2)C1` (centres undefined), the “activity change, negative = inhibition” value is 32.6%.
As for `CCCn1c(C)cc(C(=O)COC(=O)c2c(C)nn(-c3ccccc3)c2C)c1C`, the Potency was 10 µM (active).
Consider `COc1cc(/C=C2/C(=O)NN(c3cccc(Cl)c3)C2=O)cc(Br)c1O`, for which the Potency was 5.01 µM (active).
With `NCCCCC(C(=O)O)N(C(=O)OCc1ccccc1)C(=O)OCc1ccccc1` (centres undefined), the “activity change, negative = inhibition” value is 28.4%.
`COc1ccc(CC(N)c2csc(NC(=O)NC(c3ccccc3)c3ccccc3)n2)cc1` (centres undefined): the “activity change, negative = inhibition” value was -7.52%.
On the same count and under the same terms, the same measure for `O=C(NCc1cccc(C(F)(F)F)c1)c1ccc2sc(COCCO)nc2c1`: -3.62%.
In the case of `CCOc1nc(NCCN2CCOCC2)nc(Nc2ccc(C)cc2)n1`, the “activity change, negative = inhibition” value is 9%.
The same measure, in the same setting: the value for `O=C(Nc1ccc(S(=O)(=O)Nc2nccs2)cc1)c1cc(-c2ccncc2)nc2ccccc12` was 3.63%; that for `Oc1ccc2nc(Cc3ccccc3)[nH]c2c1` was 7.71%.
The same measure, in the same setting: the same measure for `CCOc1ccccc1C1CC(c2ccccc2)Nc2nc(N)nn21` (centres undefined): 4.9%; for `CCOC(=O)C1(C)CCCN(C(=O)c2ccc(N(C)C)cc2)C1` (centres undefined): 1.99%.
